Consider 17 compounds from ChEMBL document CHEMBL2218924, “A broad activity screen in support of a chemogenomic map for kinase signalling research and drug discovery” (Biochem J, 2013).

For assay [1], the target named is T1, Serine/threonine-protein kinase 3 (Homo sapiens) (UniProt Q13188).
T1 sequence (whole entry): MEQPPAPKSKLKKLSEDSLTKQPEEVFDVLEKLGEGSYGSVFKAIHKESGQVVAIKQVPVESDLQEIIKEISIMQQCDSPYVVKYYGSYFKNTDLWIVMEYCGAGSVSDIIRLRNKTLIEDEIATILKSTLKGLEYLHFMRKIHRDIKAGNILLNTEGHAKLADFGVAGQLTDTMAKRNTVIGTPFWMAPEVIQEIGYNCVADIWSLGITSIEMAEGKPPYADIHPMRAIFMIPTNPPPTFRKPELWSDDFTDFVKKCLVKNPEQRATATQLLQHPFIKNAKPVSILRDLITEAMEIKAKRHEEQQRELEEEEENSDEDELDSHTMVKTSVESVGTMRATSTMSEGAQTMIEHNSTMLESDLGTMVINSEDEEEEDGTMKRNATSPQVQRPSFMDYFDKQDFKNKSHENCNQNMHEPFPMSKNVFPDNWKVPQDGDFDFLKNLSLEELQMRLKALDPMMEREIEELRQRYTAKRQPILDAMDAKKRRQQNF
The settings on record: at 1 µM.

Assay [2] has as its target T1, Serine/threonine-protein kinase 3 (Homo sapiens). Conditions: at 10 µM.
In assay [3] the target is Serine/threonine-protein kinase 24 (Homo sapiens) (UniProt Q9Y6E0). Conditions: at 1 µM.
Sequence of Serine/threonine-protein kinase 24 (Homo sapiens) (Q9Y6E0 whole entry, looked up): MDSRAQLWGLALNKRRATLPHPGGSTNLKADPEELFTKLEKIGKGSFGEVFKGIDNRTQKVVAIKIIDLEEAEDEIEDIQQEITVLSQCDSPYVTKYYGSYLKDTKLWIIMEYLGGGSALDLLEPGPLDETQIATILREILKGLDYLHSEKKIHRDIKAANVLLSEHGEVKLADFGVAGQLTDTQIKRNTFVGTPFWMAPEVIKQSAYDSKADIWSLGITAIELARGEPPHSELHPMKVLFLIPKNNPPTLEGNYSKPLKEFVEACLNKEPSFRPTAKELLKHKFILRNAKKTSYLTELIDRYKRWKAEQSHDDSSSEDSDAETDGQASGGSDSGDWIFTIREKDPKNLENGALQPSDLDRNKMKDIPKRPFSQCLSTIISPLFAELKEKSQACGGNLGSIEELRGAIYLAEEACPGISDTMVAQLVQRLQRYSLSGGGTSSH
Assay [4] has the same target. The settings on record: at 10 µM.
Assay [5] addresses T2, Tyrosine-protein kinase Mer (Homo sapiens) (UniProt Q12866).
T2 sequence (whole entry): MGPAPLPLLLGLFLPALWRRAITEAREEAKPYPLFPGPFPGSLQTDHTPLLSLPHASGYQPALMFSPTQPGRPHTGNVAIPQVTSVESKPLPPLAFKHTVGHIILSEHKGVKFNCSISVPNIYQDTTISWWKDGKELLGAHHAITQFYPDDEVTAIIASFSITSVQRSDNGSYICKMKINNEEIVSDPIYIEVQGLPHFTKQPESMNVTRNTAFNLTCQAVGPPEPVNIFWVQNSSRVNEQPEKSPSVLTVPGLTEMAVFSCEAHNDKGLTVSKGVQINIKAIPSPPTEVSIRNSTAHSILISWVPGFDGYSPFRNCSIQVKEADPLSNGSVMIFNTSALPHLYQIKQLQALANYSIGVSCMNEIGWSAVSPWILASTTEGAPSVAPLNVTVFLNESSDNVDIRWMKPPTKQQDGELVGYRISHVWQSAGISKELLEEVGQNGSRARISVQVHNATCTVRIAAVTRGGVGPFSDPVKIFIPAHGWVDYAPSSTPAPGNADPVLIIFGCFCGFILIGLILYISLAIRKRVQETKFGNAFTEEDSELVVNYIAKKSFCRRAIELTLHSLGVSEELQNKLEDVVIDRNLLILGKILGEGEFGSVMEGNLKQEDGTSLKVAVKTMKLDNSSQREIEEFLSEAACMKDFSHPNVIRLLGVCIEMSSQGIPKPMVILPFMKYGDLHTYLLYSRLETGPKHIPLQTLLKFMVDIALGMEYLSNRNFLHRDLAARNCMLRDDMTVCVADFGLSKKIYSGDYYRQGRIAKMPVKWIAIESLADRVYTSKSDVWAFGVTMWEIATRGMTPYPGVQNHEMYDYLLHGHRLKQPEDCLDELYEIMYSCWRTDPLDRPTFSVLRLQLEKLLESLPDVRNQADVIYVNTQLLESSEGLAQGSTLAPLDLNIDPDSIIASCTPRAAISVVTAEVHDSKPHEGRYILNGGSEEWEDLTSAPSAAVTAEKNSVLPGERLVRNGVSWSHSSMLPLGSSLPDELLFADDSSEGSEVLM
The settings on record: at 1 µM.

Assay [6] has as its target T2, Tyrosine-protein kinase Mer (Homo sapiens). The settings on record: at 10 µM.
The target in assay [7] is Hepatocyte growth factor receptor (Homo sapiens) (UniProt P08581). The settings on record: at 1 µM.
Sequence of Hepatocyte growth factor receptor (Homo sapiens) (P08581 whole entry): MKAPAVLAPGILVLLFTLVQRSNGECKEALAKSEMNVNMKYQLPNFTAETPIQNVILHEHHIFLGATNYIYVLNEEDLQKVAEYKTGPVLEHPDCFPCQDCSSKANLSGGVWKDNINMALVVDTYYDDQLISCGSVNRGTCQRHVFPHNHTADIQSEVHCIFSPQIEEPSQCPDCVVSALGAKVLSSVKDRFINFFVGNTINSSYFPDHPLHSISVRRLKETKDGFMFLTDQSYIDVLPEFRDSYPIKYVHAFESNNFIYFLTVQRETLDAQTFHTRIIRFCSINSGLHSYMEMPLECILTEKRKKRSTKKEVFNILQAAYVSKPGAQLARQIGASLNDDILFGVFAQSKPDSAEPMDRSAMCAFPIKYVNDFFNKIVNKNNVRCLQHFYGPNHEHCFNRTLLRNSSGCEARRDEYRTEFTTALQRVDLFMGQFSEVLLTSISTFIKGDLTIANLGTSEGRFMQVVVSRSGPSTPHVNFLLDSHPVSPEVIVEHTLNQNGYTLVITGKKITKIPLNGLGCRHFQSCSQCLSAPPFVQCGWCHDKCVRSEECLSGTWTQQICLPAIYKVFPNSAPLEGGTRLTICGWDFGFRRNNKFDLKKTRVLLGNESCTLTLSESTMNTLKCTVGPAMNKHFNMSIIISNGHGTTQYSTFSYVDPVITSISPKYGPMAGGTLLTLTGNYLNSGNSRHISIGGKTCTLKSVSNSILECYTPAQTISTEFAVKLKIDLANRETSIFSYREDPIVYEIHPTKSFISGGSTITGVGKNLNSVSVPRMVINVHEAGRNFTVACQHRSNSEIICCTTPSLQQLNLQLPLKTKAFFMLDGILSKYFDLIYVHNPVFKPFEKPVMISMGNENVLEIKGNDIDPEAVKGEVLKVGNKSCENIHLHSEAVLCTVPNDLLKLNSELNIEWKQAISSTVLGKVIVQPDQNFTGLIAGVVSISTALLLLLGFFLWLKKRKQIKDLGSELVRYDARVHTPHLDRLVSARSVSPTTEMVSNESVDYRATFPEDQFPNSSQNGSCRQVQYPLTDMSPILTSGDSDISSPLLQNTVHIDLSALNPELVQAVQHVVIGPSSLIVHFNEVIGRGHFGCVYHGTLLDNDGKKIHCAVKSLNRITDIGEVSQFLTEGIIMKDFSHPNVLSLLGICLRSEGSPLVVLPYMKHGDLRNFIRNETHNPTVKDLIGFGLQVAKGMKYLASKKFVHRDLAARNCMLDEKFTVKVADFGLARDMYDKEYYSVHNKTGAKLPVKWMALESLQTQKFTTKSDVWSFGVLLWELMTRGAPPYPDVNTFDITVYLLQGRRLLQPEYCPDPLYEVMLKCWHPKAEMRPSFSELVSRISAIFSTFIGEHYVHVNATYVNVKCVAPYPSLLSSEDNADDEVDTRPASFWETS
The target is the same in assay [8]. The settings on record: at 10 µM.
Assay [9] addresses MAP kinase-interacting serine/threonine-protein kinase 2 (Homo sapiens) (UniProt Q9HBH9). The settings on record: at 1 µM.
The target is the same in assay [10]. Conditions: at 10 µM.

Sequence of MAP kinase-interacting serine/threonine-protein kinase 2 (Homo sapiens) (Q9HBH9 whole entry, looked up): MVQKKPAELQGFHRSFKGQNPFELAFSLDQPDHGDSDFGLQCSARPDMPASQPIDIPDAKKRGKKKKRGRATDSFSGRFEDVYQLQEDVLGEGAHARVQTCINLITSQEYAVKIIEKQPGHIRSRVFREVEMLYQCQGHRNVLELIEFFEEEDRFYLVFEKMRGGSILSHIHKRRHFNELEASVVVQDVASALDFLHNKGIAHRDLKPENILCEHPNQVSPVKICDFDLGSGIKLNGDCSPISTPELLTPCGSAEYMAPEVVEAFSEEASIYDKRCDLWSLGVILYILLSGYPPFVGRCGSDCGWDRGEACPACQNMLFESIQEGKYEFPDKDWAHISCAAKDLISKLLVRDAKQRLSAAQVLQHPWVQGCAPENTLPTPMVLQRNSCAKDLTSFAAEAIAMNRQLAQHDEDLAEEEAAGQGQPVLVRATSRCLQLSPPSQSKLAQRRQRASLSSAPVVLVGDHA

As a reminder, the residual activity is the signal under treatment as a percentage of the control signal. Regarding `Cc1nc2cc3nc(-c4cccs4)cnc3cc2n1C`, the residual activity in assay [1] is 107%; in [2], 87%; in assay [3], 90%; in assay [4] it was 96%; in [5] it was 103%; in [6], 41%. The residual activity in [7] was found to be 128%; in assay [8] it was 91%; in assay [9], 84%; in assay [10], 37%.
As to `COc1ccc(OC)c2c(=S)c3ccccc3[nH]c12`, the residual activity in assay [1] is 96%; in assay [2], 93%; in assay [3] it was 80%; in [4] it was 85%; in assay [5] it was 99%; in assay [6], 85%. Further, the residual activity in [7] came to 118%; in assay [8], 119%; in assay [9], 97%; in assay [10], 77%.
For `c1ccc(-c2n[nH]cc2-c2ccnc3ccccc23)nc1`, the residual activity in [1] turned out to be 88%; in assay [2], 88%; in assay [3] it was 66%; in [4] it was 65%; in assay [5] it was 98%; in assay [6], 85%. Moreover, the residual activity turned out to be 108% in assay [7], 90% in assay [8], 109% in assay [9] and 98% in assay [10].
In the case of `Cc1cc2ncc(-c3ccccc3)nc2cc1C`, the residual activity in [1] was 88%; in assay [2], 95%; in [3] it was 65%; in assay [4] it was 83%; in [5] it was 107%; in assay [6] it was 90%. For the same compound, the residual activity in assay [7] turned out to be 87%; in assay [8] it was 134%.
Regarding `CC(=O)O/N=C1\C(=C2\C(=O)Nc3cc(Br)ccc32)Nc2ccccc21`, the residual activity was found to be 65% in [1]; 18% in assay [2]; 85% in assay [3]; 74% in assay [4]; 39% in [5]; 6% in [6]. For the same compound, the residual activity in [7] stood at 89%; in assay [8], 81%; in [9], 101%; in [10], 92%.
As to `COc1cc2ncnc(Nc3ccc(O)c(Br)c3)c2cc1OC`, the residual activity was 97% in assay [1]; 70% in assay [2]; 54% in assay [3]; 43% in assay [4]; 69% in assay [5]; 16% in [6]. In addition, the residual activity in assay [7] was 86%; in assay [8], 72%; in assay [9], 10%; in assay [10], 6%.
On to `Nc1nc(Nc2ccc(S(N)(=O)=O)cc2)nn1C(=S)Nc1c(F)cccc1F`, for which the residual activity was 0% in assay [1]; 1% in assay [2]; 0% in [3]; 1% in [4]; -1% in assay [5]; -1% in assay [6]. Also, the residual activity in assay [7] is 3%; in assay [8] it was 0%; in assay [9] it was 6%; in [10], 14%.
Regarding `O=C(Nc1cccc(Nc2cc(Nc3cccc(C(F)(F)F)c3)ncn2)c1)C1CC1`, the residual activity in assay [1] is 106%; in assay [2] it was 65%; in [3], 69%; in [4] it was 42%; in assay [5], 78%; in [6], 74%. In addition, the residual activity in [7] amounted to 103%; in assay [8], 75%; in assay [9], 39%; in assay [10], 9%.
Regarding `O=C1NC(=O)/C(=C/c2ccc3c(c2)OC(F)(F)O3)S1`, the residual activity in assay [1] is 106%; in assay [2], 102%; in assay [3] it was 60%; in assay [4], 70%; in assay [5] it was 110%; in [6], 95%. Further, the residual activity was determined as 87% in assay [7], 78% in [8], 109% in [9] and 96% in [10].
Take `O=C1Nc2ccccc2/C1=C1/Nc2ccccc2/C1=N\OCCC(O)CO` (stereo not drawn): the residual activity in assay [1] is 4%; in assay [2], 1%; in assay [3], 27%; in [4] it was 3%; in assay [5], 1%; in assay [6], -1%. In addition, the residual activity turned out to be 45% in assay [7], 37% in assay [8], 66% in [9] and 44% in assay [10].
Consider `CNc1cc2c(Nc3cccc(Br)c3)ncnc2cn1`, for which the residual activity in assay [1] was 103%; in assay [2], 88%; in assay [3] it was 76%; in assay [4] it was 86%; in assay [5] it was 96%; in assay [6], 84%. For the same compound, the residual activity in [7] amounted to 89%; in assay [8] it was 73%; in [9], 21%; in assay [10], 12%.
On to `O=c1cc(-c2cccc3c2Sc2ccccc2S3)oc(N2CCOCC2)c1`, for which the residual activity in assay [1] was found to be 92%; in [2], 93%; in assay [3] it was 98%; in assay [4] it was 81%; in assay [5] it was 99%; in [6], 89%. Further, the residual activity in assay [7] stood at 106%; in [8], 120%; in assay [9] it was 100%; in assay [10], 94%.
With `O=C1c2ccccc2-[n+]2ccc3c([nH]c4ccccc43)c21`, the residual activity in assay [1] was 101%; in assay [2], 100%; in assay [3], 71%; in assay [4] it was 70%; in assay [5] it was 95%; in assay [6], 97%. Moreover, the residual activity in assay [7] worked out at 112%; in assay [8], 86%; in assay [9], 55%; in assay [10] it was 42%.
`CCOc1cc2ncnc(Nc3cccc(Br)c3)c2cc1OCC`: the residual activity is 103% in assay [1]; 71% in assay [2]; 61% in assay [3]; 47% in assay [4]; 84% in [5]; 31% in assay [6]. Moreover, the residual activity stood at 58% in [7], 33% in [8], 21% in [9] and 7% in [10].
As to `Oc1ccc(-c2nc(-c3ccc(F)cc3)c(-c3ccncc3)[nH]2)cc1`, the residual activity in assay [1] worked out at 108%; in assay [2], 90%; in assay [3], 93%; in assay [4], 77%; in assay [5], 110%; in assay [6] it was 96%. Also, the residual activity in assay [7] was 117%; in assay [8], 37%; in assay [9] it was 117%; in [10] it was 94%.
Regarding `Oc1n[nH]c2nnc(-c3c(-c4ccccc4)nn4ccccc34)cc12`, the residual activity came out at 96% in assay [1]; 86% in assay [2]; 72% in assay [3]; 71% in assay [4]; 98% in assay [5]; 105% in [6]. Also, the residual activity in assay [7] was 104%; in assay [8], 113%; in assay [9], 107%; in assay [10], 99%.
In the case of `CO[C@H]1[C@@H](OC)C[C@H](C)[C@@H](OC)C2=CC(=O)C=C(NC(=O)/C(C)=C/C=C/[C@H](OC)[C@@H](OC(N)=O)/C(C)=C/[C@@H]1C)C2=O`, the residual activity in [1] turned out to be 110%; in assay [2], 102%; in assay [3], 68%; in assay [4], 72%; in [5], 105%; in assay [6] it was 93%. Also, the residual activity in assay [7] was 114%; in assay [8], 82%; in [9], 104%; in assay [10] it was 107%.
